From article PMC3218832

What was measured:
Assay in all cases: protein binding microarray; high values mean tight binding
Details in all cases: dsDNA, one strand shown
RELARELA (p65 homodimer) = RELARELA (p65 homodimer) (Homo sapiens, UniProt Q04206 1-307)
p50p50 homodimer = p50p50 homodimer (Homo sapiens, UniProt P19838 7-356)
p52p52 homodimer = target: T1, p52p52 homodimer (Homo sapiens, UniProt Q00653 4-332)
T1 sequence: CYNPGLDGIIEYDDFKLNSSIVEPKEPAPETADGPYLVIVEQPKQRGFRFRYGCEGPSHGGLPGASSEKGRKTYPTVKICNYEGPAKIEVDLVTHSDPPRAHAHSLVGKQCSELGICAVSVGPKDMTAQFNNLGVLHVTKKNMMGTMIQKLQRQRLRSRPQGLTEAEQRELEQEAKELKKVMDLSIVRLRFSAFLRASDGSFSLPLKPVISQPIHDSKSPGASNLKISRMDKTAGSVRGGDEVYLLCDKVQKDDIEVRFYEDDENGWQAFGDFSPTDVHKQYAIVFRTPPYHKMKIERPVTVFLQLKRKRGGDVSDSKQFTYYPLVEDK

[1] = target: RELA (p65) subunit of heterodimer;p50 subunit (Homo sapiens;Homo sapiens, UniProt Q04206;P19838 1-307;7-356)
RELA (p65) subunit of heterodimer;p50 subunit, sequence (Q04206 1-307, chain 1 of 2): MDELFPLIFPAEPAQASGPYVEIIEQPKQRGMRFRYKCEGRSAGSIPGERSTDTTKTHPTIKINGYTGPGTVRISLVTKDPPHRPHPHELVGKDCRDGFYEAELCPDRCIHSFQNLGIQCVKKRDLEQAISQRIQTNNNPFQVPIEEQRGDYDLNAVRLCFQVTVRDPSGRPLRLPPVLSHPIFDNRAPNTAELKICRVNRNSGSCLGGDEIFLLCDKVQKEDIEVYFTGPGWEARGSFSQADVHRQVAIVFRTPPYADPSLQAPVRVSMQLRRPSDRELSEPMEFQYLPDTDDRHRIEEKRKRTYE
RELA (p65) subunit of heterodimer;p50 subunit, sequence (P19838 7-356, chain 2 of 2): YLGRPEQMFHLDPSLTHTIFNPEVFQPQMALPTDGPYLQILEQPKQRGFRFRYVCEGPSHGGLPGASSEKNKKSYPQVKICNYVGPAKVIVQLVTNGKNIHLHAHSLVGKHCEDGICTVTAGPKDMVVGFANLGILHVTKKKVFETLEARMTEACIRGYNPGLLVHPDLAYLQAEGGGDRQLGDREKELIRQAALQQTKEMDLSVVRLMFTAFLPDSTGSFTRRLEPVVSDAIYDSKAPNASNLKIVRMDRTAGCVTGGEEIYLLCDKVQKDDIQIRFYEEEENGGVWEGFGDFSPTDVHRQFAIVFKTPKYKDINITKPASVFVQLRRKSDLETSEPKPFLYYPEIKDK

[2] = target: RELA (p65) subunit of heterodimer;p52 subunit (Homo sapiens;Homo sapiens, UniProt Q04206;Q00653 1-307;4-332)
RELB subunit;p50 subunit = RELB subunit;p50 subunit (Homo sapiens;Homo sapiens, UniProt Q01201;P19838 120-401;7-356)
RELB subunit;p52 subunit = target: T2, RELB subunit;p52 subunit (Homo sapiens;Homo sapiens, UniProt Q01201;Q00653 120-401;4-332)
T2 sequence 1: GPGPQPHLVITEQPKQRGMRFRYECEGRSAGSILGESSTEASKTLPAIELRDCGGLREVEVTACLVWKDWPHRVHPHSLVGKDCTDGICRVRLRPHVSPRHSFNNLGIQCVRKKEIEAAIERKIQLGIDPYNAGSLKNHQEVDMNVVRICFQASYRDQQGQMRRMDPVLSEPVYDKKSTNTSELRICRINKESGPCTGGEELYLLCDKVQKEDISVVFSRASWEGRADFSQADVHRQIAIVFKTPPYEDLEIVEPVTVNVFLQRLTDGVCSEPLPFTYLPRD
T2 sequence 2: T1 sequence

[3] = target: C-Rel subunit;p50 subunit (Homo sapiens;Homo sapiens, UniProt Q04864;P19838 1-285;7-356)
[4] = target: T3, C-Rel subunit;p52 subunit (Homo sapiens;Homo sapiens, UniProt Q04864;Q00653 1-285;4-332)
T3 sequence 1: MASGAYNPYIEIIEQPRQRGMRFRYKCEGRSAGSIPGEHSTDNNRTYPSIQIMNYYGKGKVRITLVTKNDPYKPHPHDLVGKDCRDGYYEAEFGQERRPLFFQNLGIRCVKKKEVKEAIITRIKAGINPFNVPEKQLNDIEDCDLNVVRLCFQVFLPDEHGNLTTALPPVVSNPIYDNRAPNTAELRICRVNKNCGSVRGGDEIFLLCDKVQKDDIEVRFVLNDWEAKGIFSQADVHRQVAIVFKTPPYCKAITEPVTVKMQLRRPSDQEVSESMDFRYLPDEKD
T3 sequence 2: T1 sequence

p50p50 homodimer, sequence (P19838 7-356): as the sequence (P19838 7-356, chain 2 of 2) above
RELARELA (p65 homodimer), sequence (Q04206 1-307): as the sequence (Q04206 1-307, chain 1 of 2) above

Sequence	binding signal (RELARELA (p65 homodimer)) [z-score]	binding signal (p50p50 homodimer) [z-score]	binding signal (p52p52 homodimer) [z-score]	binding signal [1] [z-score]	binding signal [2] [z-score]	binding signal (RELB subunit;p50 subunit) [z-score]	binding signal (RELB subunit;p52 subunit) [z-score]	binding signal [3] [z-score]	binding signal [4] [z-score]
GGGGAGGTCCT	0.546	0.328	1.26	0.275	0.847	0.375	0.376	0.314	0.559
CGATGGATCCT	-0.596	-1.5	-0.616	-1.04	-1	-1.33	-1.12	-1.59	-1.01
CGAAAGATCCC	0.0219	-0.089	-0.151	-0.0254	-0.0507	0.0265	-0.282	-0.258	-0.147
GGAGACTTCCC	1.11	0.00445	0.117	0.505	0.17	-0.132	-0.125	0.335	0.286
AGATATCTCCT	-0.509	-1.24	-0.623	-0.927	-1.03	-1.19	-1.06	-1.37	-0.83
AGGATCACCCT	-0.477	-0.136	-0.277	-0.316	-0.525	-0.14	-0.242	-0.558	-0.421
GAGGGTGTCCC	0.223	0.0932	0.206	0.366	0.191	0.314	0.399	0.469	0.107
CAGGATATCCC	0.644	-0.266	-0.111	-0.14	-0.0926	-0.231	-0.211	-0.116	-0.032
CGATGACCCCT	-0.679	-0.0343	-0.125	-0.386	-0.154	-0.223	-0.0567	-0.665	-0.266
CGATTGTCCCT	0.353	1.16	1.18	0.871	0.943	1.29	1.27	0.77	0.66
CAAAAGTTCCC	1.7	0.79	0.496	0.839	0.661	0.674	0.512	0.746	0.598
AGAGGGACCCT	-0.966	-0.326	0.216	-0.688	-0.129	-0.226	-0.0964	-0.803	-0.355
GAATGGATCCC	-0.423	-0.946	-0.505	-0.796	-0.763	-0.777	-0.774	-1.02	-0.839
CGAGAGCCCCT	-0.807	0.741	0.297	0.363	0.418	0.502	0.576	0.0988	0.379
AAGGGGGCCCC	-0.0322	0.728	0.786	0.441	0.981	0.694	1.04	0.532	0.709
CAAGGTATCCC	-0.591	-0.9	-0.296	-0.874	-0.575	-0.488	-0.446	-0.834	-0.451
GAGAAAGTCCC	1.97	1.14	1.91	1.51	1.47	1.81	1.7	1.39	1.69
GGGTAGGCCCC	-0.379	0.314	1.45	0.396	1.04	0.459	0.305	0.392	0.593
CAGAACTTCCC	1.94	0.457	0.196	0.921	0.329	0.182	0.0935	0.664	0.413
CGATTGACCCC	-0.827	-0.753	-0.367	-0.579	-0.288	-0.398	-0.411	-0.541	-0.184

Sequence	binding signal (RELARELA (p65 homodimer)) [z-score]	binding signal (p50p50 homodimer) [z-score]	binding signal (p52p52 homodimer) [z-score]	binding signal [1] [z-score]	binding signal [2] [z-score]	binding signal (RELB subunit;p50 subunit) [z-score]	binding signal (RELB subunit;p52 subunit) [z-score]	binding signal [3] [z-score]	binding signal [4] [z-score]
CAATGACCCCC	-0.602	0.342	0.0634	0.0857	0.113	0.27	0.286	-0.0621	-0.0557
CAGGGCCTCCC	-0.644	-0.933	-0.467	-0.699	-0.636	-0.64	-0.746	-0.529	-0.502
CAGGAAACCCC	2.37	1.03	1.38	1.38	1.31	0.925	1.39	1.04	1.76
GAATGTTTCCC	2.03	0.423	0.332	1.09	0.797	0.422	0.655	1.2	0.614
GGATTTTCCCC	3.79	1.16	2.75	2.27	2.49	2.15	2.39	1.94	2.19
AAAGGACTCCT	-0.688	-1.11	-0.681	-0.94	-0.976	-1.07	-0.964	-1.03	-0.758
CAGTTACCCCC	0.379	1.11	0.638	0.953	0.838	1.01	1.4	1.01	0.788
AAAAAGGTCCC	0.243	0.679	0.569	0.331	0.184	0.63	0.428	0.216	0.157
GAGGGCACCCT	-0.976	-1.27	-0.651	-0.906	-0.74	-0.75	-0.795	-1.04	-0.757
GGGTTACTCCC	0.497	0.249	1.29	0.568	0.789	0.354	0.378	0.398	0.657
CGGTTGCTCCT	-0.357	-1.5	-0.686	-0.927	-0.989	-1.09	-0.904	-1.44	-1
AAGTGCTCCCT	-0.204	-0.136	-0.291	-0.382	-0.51	-0.322	-0.434	-0.836	-0.646
AAAATGATCCC	-0.603	-0.272	-0.265	-0.543	-0.453	-0.443	-0.704	-0.71	-0.512
AAGGACTCCCC	0.78	0.758	0.493	0.844	0.665	0.692	0.442	0.76	0.388
AGGGATCTCCC	1.05	0.595	2.05	1.2	1.32	1.27	1.12	0.678	1.36
CAGGGCTCCCT	-0.815	-0.631	-0.475	-0.698	-0.717	-0.43	-0.477	-0.901	-0.708
GGGGATTCCCT	3.57	1.37	3.18	2.6	3.05	2.45	2.75	2.76	3.46
GAGATTTTCCT	1.17	-0.538	-0.404	-0.116	-0.119	-0.659	-0.507	0.14	0.077
CGGATAATCCT	0.536	-1.31	-0.659	-1.04	-0.831	-1.02	-1.08	-0.945	-0.765
GAATAGACCCT	-0.683	-0.579	-0.346	-0.545	-0.606	-0.679	-0.749	-1.19	-0.574

Sequence	binding signal (RELARELA (p65 homodimer)) [z-score]	binding signal (p50p50 homodimer) [z-score]	binding signal (p52p52 homodimer) [z-score]	binding signal [1] [z-score]	binding signal [2] [z-score]	binding signal (RELB subunit;p50 subunit) [z-score]	binding signal (RELB subunit;p52 subunit) [z-score]	binding signal [3] [z-score]	binding signal [4] [z-score]
GAGTTATCCCT	-0.151	0.156	0.345	-0.075	0.135	0.201	0.304	-0.0693	-0.00956
CGGGGCACCCC	0.313	0.323	1.21	0.7	1.06	0.451	1.1	0.899	1.43
AGGTTACCCCT	-0.124	0.813	0.514	0.468	0.804	0.84	1.36	0.567	0.609
AAGAATGTCCC	1.27	0.914	0.691	0.927	0.625	0.695	0.54	0.518	0.463
CGGTAGTCCCC	0.678	1.22	1.51	1.43	1.31	1.05	1.33	1.12	1.42
CAGTTTGCCCC	1.6	0.492	0.189	1.17	0.571	0.532	0.563	1.5	0.899
GAAAGCTCCCC	-0.0663	0.67	0.244	0.536	0.231	0.445	0.294	0.317	0.189
CAGGTTTCCCT	0.821	1.16	1.21	1.39	1.33	1.28	1.76	1.26	0.893
GAAGGAACCCT	-0.526	-1.31	-0.566	-0.887	-0.818	-0.996	-0.793	-1.1	-0.694
CAGGACTTCCT	-0.0226	-0.664	-0.608	-0.403	-0.542	-0.897	-0.842	-0.448	-0.475
AGGGGATCCCT	1.82	1.11	2.11	2.32	1.95	1.58	1.57	1.42	2.29
CGGTTCCCCCC	0.357	1.52	1.57	2.24	1.89	2.3	2.23	1.85	1.73
GGAAAGATCCT	-0.0836	-1.25	-0.674	-0.749	-0.654	-0.932	-0.789	-0.978	-0.449
AGGTGGTCCCT	-0.0291	0.913	0.63	0.18	0.558	0.666	0.659	0.227	0.391
GAGTAGTCCCT	0.344	1.35	1.21	0.997	0.922	1.12	1.06	0.633	0.66
GAAGAATCCCC	1.11	1.36	2.18	2.18	1.83	2.29	1.85	1.56	1.53
AAAAGGGCCCT	-0.729	-0.423	-0.373	-0.762	-0.52	-0.464	-0.386	-1.07	-0.406
AAAATCTTCCC	1.32	0.807	0.256	0.764	0.419	0.54	0.162	1.06	0.488
GGGGTGATCCC	0.248	0.402	1.59	0.62	1.16	0.387	0.685	0.527	0.91
